PubChem BioAssay
Calls of active or inactive are those of the source.

How the values were obtained:
[1] = test system: Plasmodium falciparum Sir2 (PF13_0152, Sir2A); test: Plasmodium falciparum Sir2A binding compounds – biochemical, small-molecule microarray, 635 nm fluorescence, primary screen (AID 1098); conditions: fluorescence 635 nm, higher = more signal;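 further: score merges spot fluorescence intensity with its signal-to-noise ratio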
[2] = probe aDKK1 binding to arrayed compounds – biochemical, biotinylated probe, 635/667 nm fluorescence, primary screen (AID 1099); conditions: small-molecule microarray, higher = more signal;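 further: score merges 667nm spot fluorescence with signal to noise across triplicate slides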
[3] = probe aCHRDL2 binding to arrayed compounds – biochemical, biotinylated probe, 635/667 nm fluorescence, primary screen (AID 1100); conditions: small-molecule microarray, higher = more signal
[4] = change in splice reporter luminescence, either direction, cell-based, HEK293, spliceosome inhibition project, primary screen (AID 1101); conditions: HEK293 splicing luciferase reporter, 24 h, higher = more signal, called active from +8 up or from −8 down;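 further: HEK293 cells carrying a splicing-competent luciferase reporter gene; test concentration not given here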
[5] = target: Fibroblast growth factor 10 (Homo sapiens) (UniProt O15520); test: compounds binding fibroblast growth factor 10 – biochemical, small-molecule microarray, 635 nm fluorescence, primary screen (AID 1102); conditions: FGF10 binding, fluorescence 635 nm, higher = more signal
Chain of Fibroblast growth factor 10 (Homo sapiens) (O15520 whole entry, looked up): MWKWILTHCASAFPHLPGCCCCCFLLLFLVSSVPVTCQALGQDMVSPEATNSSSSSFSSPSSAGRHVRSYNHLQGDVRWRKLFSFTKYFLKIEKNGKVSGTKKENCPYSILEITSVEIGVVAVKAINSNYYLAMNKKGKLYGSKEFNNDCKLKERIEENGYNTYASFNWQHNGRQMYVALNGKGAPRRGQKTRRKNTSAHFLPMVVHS

[6] = test system: glycogen synthase kinase-3 (GSK3A per assay name; protocol says GSK3B); test: compounds binding glycogen synthase kinase-3 – biochemical, small-molecule microarray, 635 nm fluorescence, GSK3A, primary screen (AID 1103); conditions: fluorescence 635 nm, higher = more signal; further: the record names both GSK3A and GSK3B
[7] = target: Epidermal growth factor receptor (Homo sapiens) (UniProt P00533); test: compounds binding epidermal growth factor receptor – biochemical, small-molecule microarray, 635 nm fluorescence, primary screen (AID 1104); conditions: EGFR binding, higher = more signal;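 further: score merges 667 nm emission intensity with spot signal to noise over triplicate slides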
Chain of Epidermal growth factor receptor (Homo sapiens) (P00533 whole entry, looked up): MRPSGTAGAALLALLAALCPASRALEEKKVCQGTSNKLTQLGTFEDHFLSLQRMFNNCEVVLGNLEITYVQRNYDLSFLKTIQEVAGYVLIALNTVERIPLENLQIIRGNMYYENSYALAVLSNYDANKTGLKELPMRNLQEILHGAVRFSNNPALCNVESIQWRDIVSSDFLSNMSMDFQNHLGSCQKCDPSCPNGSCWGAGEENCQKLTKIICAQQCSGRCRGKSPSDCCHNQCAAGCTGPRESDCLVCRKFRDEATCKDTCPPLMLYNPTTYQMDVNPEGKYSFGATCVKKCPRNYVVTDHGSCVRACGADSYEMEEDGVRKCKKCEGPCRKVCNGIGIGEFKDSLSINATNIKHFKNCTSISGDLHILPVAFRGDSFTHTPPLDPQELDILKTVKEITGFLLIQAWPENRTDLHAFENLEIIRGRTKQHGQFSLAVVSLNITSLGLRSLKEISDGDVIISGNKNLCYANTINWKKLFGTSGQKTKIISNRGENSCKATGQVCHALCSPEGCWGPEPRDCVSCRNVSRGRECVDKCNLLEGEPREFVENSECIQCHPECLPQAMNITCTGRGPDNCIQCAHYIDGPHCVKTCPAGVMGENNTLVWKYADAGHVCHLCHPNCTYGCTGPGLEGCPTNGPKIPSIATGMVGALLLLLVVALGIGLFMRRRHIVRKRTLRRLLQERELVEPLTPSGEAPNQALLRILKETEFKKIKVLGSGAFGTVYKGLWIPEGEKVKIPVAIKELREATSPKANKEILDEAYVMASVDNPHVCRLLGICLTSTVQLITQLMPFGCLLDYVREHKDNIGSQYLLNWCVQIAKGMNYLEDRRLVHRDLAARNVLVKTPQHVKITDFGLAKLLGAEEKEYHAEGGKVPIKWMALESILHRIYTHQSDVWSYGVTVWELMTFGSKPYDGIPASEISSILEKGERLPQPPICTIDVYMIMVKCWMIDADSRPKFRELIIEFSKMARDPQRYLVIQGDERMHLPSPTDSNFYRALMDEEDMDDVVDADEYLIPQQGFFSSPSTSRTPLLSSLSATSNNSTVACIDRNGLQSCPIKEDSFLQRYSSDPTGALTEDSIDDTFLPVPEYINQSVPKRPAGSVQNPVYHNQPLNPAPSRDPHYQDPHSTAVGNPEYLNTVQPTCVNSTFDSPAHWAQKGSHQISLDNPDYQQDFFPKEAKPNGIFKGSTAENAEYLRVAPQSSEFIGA

[8] = target: Follistatin-related protein 3 (Homo sapiens) (UniProt O95633); test: compounds binding follistatin-related protein 3 – biochemical, small-molecule microarray, 635 nm fluorescence, primary screen (AID 1105); conditions: FSTL3 binding, higher = more signal;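 further: score merges emission near 667 nm and signal to noise per printed spot across three slides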
Chain of Follistatin-related protein 3 (Homo sapiens) (O95633 whole entry, looked up): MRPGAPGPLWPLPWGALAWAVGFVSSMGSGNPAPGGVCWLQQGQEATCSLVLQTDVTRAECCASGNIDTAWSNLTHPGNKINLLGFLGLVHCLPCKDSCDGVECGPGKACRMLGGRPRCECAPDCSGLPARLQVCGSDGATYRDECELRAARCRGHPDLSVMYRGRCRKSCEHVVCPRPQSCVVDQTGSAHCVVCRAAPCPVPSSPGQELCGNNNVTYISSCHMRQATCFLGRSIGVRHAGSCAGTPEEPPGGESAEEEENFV

[9] = target: Dickkopf-related protein 1 (Homo sapiens) (UniProt O94907); test: small molecules binding DKK1 protein – biochemical, small-molecule microarray, 635 nm fluorescence scan, primary screen (AID 1106); conditions: higher = more signal;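 further: score merges emission near 667 nm with signal to noise over three replicate slides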
Chain of Dickkopf-related protein 1 (Homo sapiens) (O94907 whole entry, looked up): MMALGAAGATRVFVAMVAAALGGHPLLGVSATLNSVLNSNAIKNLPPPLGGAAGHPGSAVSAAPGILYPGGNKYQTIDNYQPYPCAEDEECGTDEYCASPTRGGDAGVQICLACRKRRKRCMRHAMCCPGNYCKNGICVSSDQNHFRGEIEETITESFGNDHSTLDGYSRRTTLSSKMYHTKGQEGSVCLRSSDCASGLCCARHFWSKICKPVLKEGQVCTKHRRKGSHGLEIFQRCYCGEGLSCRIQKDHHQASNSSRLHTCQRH

[10] = test system: Inhibin beta A chain (activin A); test: small molecules binding activin A – biochemical, small-molecule microarray, 635 nm fluorescence scan, primary screen (AID 1107); conditions: INHBA, higher = more signal;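 further: mouse activin A protein probed at 4.33 µg/mL on printed slides; score merges bound-protein fluorescence near 667 nm with spot signal-to-noise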
[11] = test system: Human papillomavirus type 1a protein E7 (residues 44-93); test: small molecules binding HPV E7 44-93 – biochemical, small-molecule microarray, residues 44-93, 635 nm fluorescence, primary screen (AID 1108); conditions: fluorescence 635 nm, higher = more signal;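 further: E7 fragment applied at 1 µg/mL in TBST for 1 h at 4 C; score combines spot fluorescence with its signal to noise ratio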
[12] = hepatitis C replication reporter changes, two-sided – Huh7 cells, luciferase reporter, HCV replication inhibitor project, primary screen (AID 1109); conditions: Huh7 HCV replicon luciferase reporter, 48 h; higher = more signal;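 further: huh7 hepatoma cells harbouring a luciferase neomycin HCV replicon reporter; luciferase luminescence as measure of HCV replicon replication; test concentration not given here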
[13] = target: Left-right determination factor 2 (Homo sapiens) (UniProt O00292); test: small molecules binding LEFTY2 protein – biochemical, small-molecule microarray, 635 nm fluorescence scan, primary screen (AID 1110); conditions: higher = more signal
Chain of Left-right determination factor 2 (Homo sapiens) (O00292 whole entry, looked up): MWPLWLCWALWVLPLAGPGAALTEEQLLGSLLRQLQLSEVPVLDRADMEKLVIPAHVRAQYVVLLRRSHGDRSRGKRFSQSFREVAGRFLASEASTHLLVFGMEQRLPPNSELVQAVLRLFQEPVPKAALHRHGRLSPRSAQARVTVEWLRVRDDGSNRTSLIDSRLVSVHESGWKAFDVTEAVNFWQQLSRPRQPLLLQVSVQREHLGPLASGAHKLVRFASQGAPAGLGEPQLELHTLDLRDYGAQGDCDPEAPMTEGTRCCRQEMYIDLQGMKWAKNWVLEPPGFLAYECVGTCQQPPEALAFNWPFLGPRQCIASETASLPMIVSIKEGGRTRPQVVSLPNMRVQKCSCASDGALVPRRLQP

[14] = target: Calmodulin-1 (Homo sapiens) (UniProt P0DP23); test: small molecules binding calmodulin-1 with EGTA – biochemical, small-molecule microarray, Cy5-labelled CALM1, profiling panel (AID 1111); conditions: Cy5-CALM1 binding fluorescence, higher = more signal;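 further: labelled calmodulin applied in Tris saline Tween buffer holding calcium plus EGTA and DTT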
[15] = target: Calmodulin-1 (Homo sapiens) (UniProt P0DP23); test: small molecules binding Ca-loaded calmodulin-1 – biochemical, small-molecule microarray, Cy5-labelled CALM1, plus calcium, artefact control for SMM control-protein annotation, profiling panel (AID 1112); conditions: Cy5-CALM1 binding fluorescence, higher = more signal;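 further: score merges spot fluorescence with signal to noise from triplicate slides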
[16] = probe aWnt5a binding to arrayed compounds – biochemical, biotinylated probe, 635/667 nm fluorescence, primary screen (AID 1113); conditions: small-molecule microarray, higher = more signal;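 further: score merges 667 nm fluorescence intensity with signal-to-noise per printed feature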
[17] = probe aShh binding to arrayed compounds – biochemical, biotinylated probe, 635/667 nm fluorescence, primary screen (AID 1114); conditions: small-molecule microarray, higher = more signal;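 further: probe is biotin-labelled aShh protein from a stem cell growth factor screen; measures binding of labelled protein to compounds printed on the slide; score merges feature fluorescence at 667 nm with signal-to-noise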
[18] = probe aNog binding to arrayed compounds – biochemical, biotinylated probe, 635/667 nm fluorescence, primary screen (AID 1115); conditions: small-molecule microarray, higher = more signal;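 further: probe is biotinylated aNog protein used at 0.15 µg/mL for 1 h at 4 C; z-score combines 667 nm fluorescence of each spot with its signal to noise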
[19] = target: Torsin-1A-interacting protein 1 (Homo sapiens) (UniProt Q5JTV8); test: compound microarray binding of lysate hLAP1 – cell lysate, small-molecule microarray, COS7 lysate, 635/667 nm fluorescence, primary screen (AID 1116); conditions: 635 nm fluorescence, higher = more signal
Chain of Torsin-1A-interacting protein 1 (Homo sapiens) (Q5JTV8 whole entry, looked up): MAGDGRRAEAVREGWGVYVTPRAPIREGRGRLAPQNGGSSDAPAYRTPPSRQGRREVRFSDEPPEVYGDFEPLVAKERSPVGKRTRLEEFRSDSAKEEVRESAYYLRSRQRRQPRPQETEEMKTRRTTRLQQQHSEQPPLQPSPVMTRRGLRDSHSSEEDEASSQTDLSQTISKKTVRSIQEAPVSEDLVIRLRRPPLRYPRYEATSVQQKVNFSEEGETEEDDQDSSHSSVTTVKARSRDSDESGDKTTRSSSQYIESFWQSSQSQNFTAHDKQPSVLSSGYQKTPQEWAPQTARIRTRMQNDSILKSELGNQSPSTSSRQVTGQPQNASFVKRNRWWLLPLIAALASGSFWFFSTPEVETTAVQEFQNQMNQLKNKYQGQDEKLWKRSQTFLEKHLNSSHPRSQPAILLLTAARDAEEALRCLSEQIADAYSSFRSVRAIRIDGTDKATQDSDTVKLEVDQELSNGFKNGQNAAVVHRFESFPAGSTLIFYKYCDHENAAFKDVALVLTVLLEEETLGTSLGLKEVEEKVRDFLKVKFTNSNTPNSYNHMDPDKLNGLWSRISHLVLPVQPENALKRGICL

[20] = target: Alpha-bungarotoxin (Bungarus multicinctus) (UniProt P60615); test: compounds binding labelled alpha-BTX control protein – biochemical, small-molecule microarray, Alexa647 label, 635/667 nm fluorescence, artefact control for SMM control protein annotation, profiling panel (AID 1117); conditions: alpha-BTX-A647 binding fluorescence, higher = more signal
Chain of Alpha-bungarotoxin (Bungarus multicinctus) (P60615 whole entry, looked up): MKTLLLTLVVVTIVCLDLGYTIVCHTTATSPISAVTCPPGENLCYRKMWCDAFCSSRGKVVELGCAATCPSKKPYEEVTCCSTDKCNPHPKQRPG

Compound	composite z-score [1]	composite z-score [2]	composite z-score [3]	z-score [4]	composite z-score [5]	composite z-score [6]	composite z-score [7]	composite z-score [8]	composite z-score [9]	composite z-score [10]	composite z-score [11]	z-score [12]	composite z-score [13]	composite z-score [14]	composite z-score [15]	composite z-score [16]	composite z-score [17]	composite z-score [18]	composite z-score [19]	composite z-score [20]
CO[C@H]1COC(=O)CC=C[C@H](C)COC(=O)[C@@H](C)NC(=O)CC=C[C@@H]1C	1.56	-0.335	-1.42	-1.31 (inactive)	0.337	0.913	1.32	1.47	1.65	0.872	-1.45	-1.83	1.54	-1.13	-2.44	-0.0816	-0.0035	-0.137	0.621	0.13
CO[C@@H]1COC(=O)CC=C[C@H](C)[C@H](OC)COC(=O)[C@H](C)NC(=O)CC=C[C@H]1C	0.657	-0.546	-1.31	0.671 (inactive)	0.616	0.918	0.745	1.44	1.18	1.74	-0.724	1.39	0.965	-0.981	-2.34	-0.0145	0.479	-0.368	-0.242	-0.592
O=c1n(-c2ccccc2)c(=O)n2n1CC[C@@H]1C(=NOCc3ccccc3)[C@H]3O[C@H]3[C@@H](O)[C@@H]12	-0.494	-0.31	-0.393	0.491 (inactive)	0.334	-0.864	-0.0683	-0.136	0.0228	0.168	0.0398	-2.05	0.582	-0.608	-0.879	-0.164	-0.0035	-0.113	0.0741	1.55
C#CCCCON=C1C[C@@H](O)[C@@H](O)[C@@H]2[C@@H]3C(=O)N(C(C)(C)C)C(=O)[C@@H]3CC[C@H]12	0.115	0.765	1.24	0.233 (inactive)	-0.165	-0.656	-0.0084	-0.866	-0.996	0.615	-0.149	-0.134	-0.0304	-0.245	-0.0493	0.0926	-0.154	-0.0675	-0.0059	1.27
O=C1[C@H]2[C@H]3[C@H](O)[C@H](O)CC(=NOC[C@@H](O)COCc4ccco4)[C@H]3CC[C@H]2C(=O)N1C[C@@H]1CCCO1	0.717	-0.369	-1.4	0.273 (inactive)	0.725	1.2	0.947	0.95	1.21	-0.0262	-0.317	-0.205	1.19	-0.428	-1.53	-0.0037	0.0899	-0.158	0.583	0.349
COC(=O)CC=C[C@@H](C)[C@@H](C=NOC[C@H]1O[C@H](c2ccccc2)C=C[C@@H]1Oc1ccc(OC)cc1)OC	-0.67	-0.242	-0.212	-0.194 (inactive)	0.268	-0.393	-0.587	0.173	-0.0407	0.807	-0.585	-1.7	-0.255	-1.15	-1.27	-0.106	-0.243	-0.44	-0.37	-0.262
CCc1cc2c(nc1CC)CCN(CCC(C)=NO[C@H](C)c1cn([C@H](CO)Cc3ccccc3)nn1)C2	0.536	-0.144	-0.0059	-0.0554 (inactive)	0.0168	0.0291	0.1	0.11	0.274	1.3	0.21	-2.38	0.437	-0.315	-0.439	-0.0165	1.19	-0.4	0.967	0.568
CCCNC(=O)OC[C@H]1O[C@H](CCON=C(C)C)C=C[C@@H]1Oc1ccc(OC)cc1	0.415	0.325	0.707	-0.0557 (inactive)	0.325	-0.515	-0.0864	-0.125	-0.288	1.23	-0.599	-1.12	-0.143	0.608	0.304	-0.0887	-0.282	-0.0927	0.587	-0.132
COc1cccc([C@H]2Oc3ccc(OC)cc3C(=NO[C@H](C)c3cn([C@H](CO)Cc4ccccc4)nn3)[C@@H]2O)c1	-0.42	-0.561	-0.0229	0.397 (inactive)	0.0546	-0.617	-0.0537	-0.0403	-0.28	0.548	-0.995	-1.74	0.323	-1.57	-0.45	-0.175	-0.229	-0.141	0.169	-0.689
CC(C)(C)N1C(=O)[C@H]2[C@H]3[C@H](O)[C@H](O)CC(=O)[C@@H]3CC[C@H]2C1=O	0.369	-0.227	-0.658	0.343 (inactive)	0.639	0.239	0.479	0.265	0.711	0.156	0.3	0.6	0.709	-0.339	-0.518	-0.0125	0.0121	-0.108	0.804	0.106
CCOC(=O)[C@H](CC(C)C)NC(=O)CCC1CC(OC(=O)NCc2ccc3c(c2)OCO3)CC2(CCCC(COC(=O)NCc3cccc(C(F)(F)F)c3)O2)O1 (stereo not given in full)	0.15	-0.229	-0.031	-0.235 (inactive)	0.418	-0.319	0.242	0.395	0.355	0.348	0.323	-1.44	0.227	0.0753	-0.259	-0.148	-0.138	-0.316	-0.0298	0.111
